The values that follow come from PubChem BioAssay.

Each structure is given as a SMILES string. The source made the active and inactive calls.

Test [1] in a line: small molecules captured by biotinylated probe aFSTL3 – biochemical, small-molecule microarray, fluorescence 635/667, stem cell growth factor project, primary screen (AID 1064).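 Also: measures binding of the biotinylated anti-FSTL3 antibody to printed compounds.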 Conditions: higher = more signal.
Test [2] can be described thus: binders from COS7 lysate, DM2A8 probe, primary screen, torsin A project, cell lysate, small-molecule microarray, fluorescence 635/667 (AID 1065). The conditions noted are these: higher = more signal, COS7 lysate expressing mutant human TOR1A.
Test [3] in a line: small molecules captured by biotinylated probe aFGF2 – biochemical, small-molecule microarray, fluorescence 635/667, stem cell growth factor project, primary screen (AID 1067).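 Also: measures binding of biotinylated aFGF2 protein to printed compounds on slides; z-score merges feature fluorescence and signal-to-noise across triplicate slides.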 The conditions noted are these: higher = more signal.
Test [4] is described as follows: small molecules captured by biotinylated probe aFGF10 – biochemical, small-molecule microarray, fluorescence 635/667, stem cell growth factor project, primary screen (AID 1071).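 Also: score merges 667 nm spot intensity and signal to noise from triplicate slides.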 The conditions noted are these: higher = more signal.
In test [5] the target is Neurogenic locus notch homolog protein 2 (Homo sapiens) (UniProt Q04721). Kind of test: small molecules binding Notch2 protein – biochemical, small-molecule microarray, 635 nm fluorescence, stem cell growth factors, primary screen (AID 1073). Conditions: higher = more signal.
Sequence of Neurogenic locus notch homolog protein 2 (Homo sapiens) (Q04721 whole entry, looked up, canonical isoform): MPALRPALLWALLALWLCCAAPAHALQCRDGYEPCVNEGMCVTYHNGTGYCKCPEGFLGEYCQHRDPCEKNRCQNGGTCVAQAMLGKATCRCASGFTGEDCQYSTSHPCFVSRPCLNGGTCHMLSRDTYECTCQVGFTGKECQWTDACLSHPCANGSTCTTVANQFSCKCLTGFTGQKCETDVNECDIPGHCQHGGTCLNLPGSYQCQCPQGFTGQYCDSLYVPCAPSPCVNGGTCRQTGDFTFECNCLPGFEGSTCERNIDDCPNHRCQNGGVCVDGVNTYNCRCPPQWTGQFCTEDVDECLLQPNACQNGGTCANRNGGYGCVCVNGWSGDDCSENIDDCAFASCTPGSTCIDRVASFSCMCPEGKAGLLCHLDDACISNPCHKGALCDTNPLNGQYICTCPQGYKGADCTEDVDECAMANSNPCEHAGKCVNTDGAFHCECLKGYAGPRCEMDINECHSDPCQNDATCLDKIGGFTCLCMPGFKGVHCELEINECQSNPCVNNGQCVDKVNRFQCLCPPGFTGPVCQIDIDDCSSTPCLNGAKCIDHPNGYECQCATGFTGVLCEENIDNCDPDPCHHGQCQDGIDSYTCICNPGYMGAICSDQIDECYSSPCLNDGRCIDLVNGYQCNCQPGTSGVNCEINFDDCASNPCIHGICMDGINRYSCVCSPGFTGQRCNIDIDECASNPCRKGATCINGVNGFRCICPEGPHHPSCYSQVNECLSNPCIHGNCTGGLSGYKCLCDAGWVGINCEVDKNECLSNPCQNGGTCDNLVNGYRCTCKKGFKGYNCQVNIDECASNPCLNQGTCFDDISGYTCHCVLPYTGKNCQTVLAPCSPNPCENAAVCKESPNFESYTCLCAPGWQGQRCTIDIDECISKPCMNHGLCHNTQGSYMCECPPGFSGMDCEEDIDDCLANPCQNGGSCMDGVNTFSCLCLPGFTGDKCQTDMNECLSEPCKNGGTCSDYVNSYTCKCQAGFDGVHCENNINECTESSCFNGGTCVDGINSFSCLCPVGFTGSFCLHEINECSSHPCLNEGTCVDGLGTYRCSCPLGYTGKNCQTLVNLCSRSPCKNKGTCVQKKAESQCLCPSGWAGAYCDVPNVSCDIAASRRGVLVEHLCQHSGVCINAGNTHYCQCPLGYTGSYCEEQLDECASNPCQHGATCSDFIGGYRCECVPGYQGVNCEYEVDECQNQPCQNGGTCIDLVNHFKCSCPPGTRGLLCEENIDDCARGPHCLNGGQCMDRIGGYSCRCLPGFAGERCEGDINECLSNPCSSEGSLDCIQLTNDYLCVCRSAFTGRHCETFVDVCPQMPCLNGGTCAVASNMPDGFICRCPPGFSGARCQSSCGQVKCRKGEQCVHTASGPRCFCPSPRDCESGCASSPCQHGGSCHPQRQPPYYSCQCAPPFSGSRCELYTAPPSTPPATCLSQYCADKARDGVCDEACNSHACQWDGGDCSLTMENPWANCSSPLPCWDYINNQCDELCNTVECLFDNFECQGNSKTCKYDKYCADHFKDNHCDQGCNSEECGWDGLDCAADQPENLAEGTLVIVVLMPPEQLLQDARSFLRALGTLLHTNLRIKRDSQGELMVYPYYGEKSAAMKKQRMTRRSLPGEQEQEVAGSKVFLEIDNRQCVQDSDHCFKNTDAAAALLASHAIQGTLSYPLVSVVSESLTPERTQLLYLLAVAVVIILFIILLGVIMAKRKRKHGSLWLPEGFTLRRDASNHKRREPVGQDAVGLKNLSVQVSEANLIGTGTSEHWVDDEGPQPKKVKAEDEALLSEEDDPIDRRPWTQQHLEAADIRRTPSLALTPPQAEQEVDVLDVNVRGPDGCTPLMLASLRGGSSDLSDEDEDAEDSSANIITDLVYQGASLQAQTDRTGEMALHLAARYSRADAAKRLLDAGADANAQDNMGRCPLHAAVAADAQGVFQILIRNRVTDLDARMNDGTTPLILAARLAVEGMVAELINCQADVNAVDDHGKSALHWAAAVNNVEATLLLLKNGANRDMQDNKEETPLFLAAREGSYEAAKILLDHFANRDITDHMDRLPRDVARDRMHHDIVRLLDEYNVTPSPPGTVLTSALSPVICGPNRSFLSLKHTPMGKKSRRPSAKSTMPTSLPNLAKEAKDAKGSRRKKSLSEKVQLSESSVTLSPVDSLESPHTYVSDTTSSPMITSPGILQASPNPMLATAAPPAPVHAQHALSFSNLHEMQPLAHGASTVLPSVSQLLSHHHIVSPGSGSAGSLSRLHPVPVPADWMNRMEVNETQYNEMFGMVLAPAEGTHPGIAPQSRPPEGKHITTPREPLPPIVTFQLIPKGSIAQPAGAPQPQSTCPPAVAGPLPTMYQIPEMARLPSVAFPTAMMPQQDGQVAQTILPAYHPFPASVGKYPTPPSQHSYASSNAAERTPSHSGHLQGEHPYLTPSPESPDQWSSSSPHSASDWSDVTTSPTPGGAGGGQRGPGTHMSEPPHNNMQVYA
Test [6] concerns the target Pro-neuregulin-1, membrane-bound isoform (Homo sapiens) (UniProt Q02297). Kind of test: small molecules binding neuregulin-1 protein – biochemical, small-molecule microarray, fluorescence 635/667, psychiatric disease protein project, primary screen (AID 1075).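 Also: score combines 667 nm spot fluorescence with signal to noise.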 The conditions noted are these: NRG1 binding, 635 nm fluorescence, higher = more signal.
In test [7] the test system is Neuregulin-1 EGF-like domain. Nature of the test: small molecules binding NRG1 EGF domain – biochemical, small-molecule microarray, 635 nm fluorescence, primary screen (AID 1081).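 Also: binding of the protein to compounds printed on small-molecule microarray slides.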 The conditions noted are these: higher = more signal.
Test [8] can be described thus: FRG1 expression reporter modulators in myotubes – cell-based, C2C12 myotubes, firefly/Renilla luciferase, luminescence, FRG1 inhibition for FSHD, primary screen (AID 1084). The conditions noted are these: FRG1 promoter luciferase, higher = more signal, called active from +8 up or from −8 down.
Test [9] in a line: small molecules captured by biotinylated probe aFST – biochemical, small-molecule microarray, fluorescence 635/667, stem cell growth factor project, primary screen (AID 1086).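 Also: score merges 667 nm fluorescence with signal-to-noise of each printed compound spot.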 The conditions noted are these: higher = more signal.
Test [10] can be described thus: binders of probe aHhip on microarray, primary screen, stem cell growth factor project, biochemical, small-molecule microarray, fluorescence 635/667 (AID 1087).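 Also: score merges spot fluorescence at 667nm with spot signal to noise ratio.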 The conditions noted are these: higher = more signal.
The test system of test [11] is PRMT1 (protein arginine N-methyltransferase 1). Kind of test: small molecules binding arginine methyltransferase PRMT1 – biochemical, small-molecule microarray, 635 nm fluorescence, primary screen (AID 1088).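 Also: binding of Prmt1 protein to compounds spotted on small-molecule microarray slides.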 The conditions noted are these: higher = more signal.
Test [12] can be described thus: growth effects on S. cerevisiae YJM789 – YJM789 clinical isolate, OD600, 24 h, basal, primary screen (AID 1089).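 Also: growth of clinical yeast isolate S. cerevisiae YJM 789 seeded 1000 cells per well; test concentration not given here.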 The conditions noted are these: higher = more signal, called active from +8 up or from −8 down.
Test [13] is described as follows: S. pombe growth modifiers, basal conditions – strain 972, OD600, 24 h, no modulator, primary screen (AID 1090).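 Also: basal condition with compound alone and no growth modifier present; test concentration not given here.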 The conditions noted are these: S. pombe 972 growth, higher = more signal, called active from +8 up or from −8 down.
Test [14] in a line: budding yeast growth modifiers under rapamycin – strain BY4716, OD600, 96 h, primary screen (AID 1091). Also: test concentration not given here. The conditions noted are these: S. cerevisiae BY4716 + rapamycin, higher = more signal, called active from +8 up or from −8 down.
The target in test [15] is Torsin-1A-interacting protein 2 (Homo sapiens) (UniProt Q8NFQ8). Kind of test: small molecules binding lysate-expressed LULL1 – cell lysate, human LULL1 lysate, 635/667 nm fluorescence, primary screen (AID 1092).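 Also: probe is lysate of COS7 cells overexpressing human LULL1; score merges per-feature 667 nm fluorescence with signal-to-noise.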 Conditions: small-molecule microarray, hLULL1 lysate binding, 635 nm fluorescence; higher = more signal.
Sequence of Torsin-1A-interacting protein 2 (Homo sapiens) (Q8NFQ8 whole entry, looked up): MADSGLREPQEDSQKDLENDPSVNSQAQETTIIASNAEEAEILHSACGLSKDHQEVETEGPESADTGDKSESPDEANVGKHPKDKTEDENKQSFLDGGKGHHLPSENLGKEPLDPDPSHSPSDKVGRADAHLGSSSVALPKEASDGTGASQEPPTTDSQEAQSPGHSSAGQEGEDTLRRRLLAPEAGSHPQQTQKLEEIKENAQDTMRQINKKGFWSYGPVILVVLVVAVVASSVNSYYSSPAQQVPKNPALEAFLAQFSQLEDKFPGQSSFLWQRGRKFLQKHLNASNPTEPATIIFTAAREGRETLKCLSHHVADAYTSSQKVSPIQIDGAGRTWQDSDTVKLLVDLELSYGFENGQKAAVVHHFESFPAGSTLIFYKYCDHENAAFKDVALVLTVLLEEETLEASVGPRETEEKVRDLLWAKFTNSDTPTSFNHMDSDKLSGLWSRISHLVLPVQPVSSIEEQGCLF
Test [16] is described as follows: optical density change of DRC41 E. coli – strain DRC41, OD650, 24 h, E. coli filamentation project, primary screen (AID 1093).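 Also: MC1000 strain lacking acrAB efflux and sulA so SOS filamentation is blocked; test concentration not given here.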 The conditions noted are these: E. coli DRC41 growth, higher = more signal, called active from +8 up or from −8 down.
A short description of test [17]: probe aLefty2 binding to arrayed compounds – biochemical, biotinylated probe, 635/667 nm fluorescence, primary screen (AID 1094).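 Also: score merges spot fluorescence near 667 nm with spot signal-to-noise ratio.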 The conditions noted are these: small-molecule microarray, higher = more signal.
The subject of test [18] is Noggin (protein binding on small-molecule microarray). Nature of the test: small molecules binding Noggin protein – biochemical, 635/667 nm fluorescence, primary screen (AID 1095).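 Also: score merges 667 nm feature fluorescence with signal to noise over triplicate slides.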 The conditions noted are these: 635 nm fluorescence, higher = more signal.
The target of test [19] is Neurogenic locus notch homolog protein 3 (Homo sapiens) (UniProt Q9UM47). Nature of the test: small molecules binding NOTCH3 protein – biochemical, 635/667 nm fluorescence, primary screen (AID 1096). The conditions noted are these: small-molecule microarray, 635 nm fluorescence, higher = more signal.
Test [20] can be described thus: probe aEGFR binding to arrayed compounds – biochemical, biotinylated probe, 635/667 nm fluorescence, primary screen (AID 1097).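 Also: probe is a biotinylated anti-EGFR antibody binding compounds printed on slides; score combines fluorescence near 667 nm and signal to noise of each spot.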 The conditions noted are these: small-molecule microarray, higher = more signal.

Sequence of Pro-neuregulin-1, membrane-bound isoform (Homo sapiens) (Q02297 whole entry, looked up, the tested form may be a part, canonical isoform): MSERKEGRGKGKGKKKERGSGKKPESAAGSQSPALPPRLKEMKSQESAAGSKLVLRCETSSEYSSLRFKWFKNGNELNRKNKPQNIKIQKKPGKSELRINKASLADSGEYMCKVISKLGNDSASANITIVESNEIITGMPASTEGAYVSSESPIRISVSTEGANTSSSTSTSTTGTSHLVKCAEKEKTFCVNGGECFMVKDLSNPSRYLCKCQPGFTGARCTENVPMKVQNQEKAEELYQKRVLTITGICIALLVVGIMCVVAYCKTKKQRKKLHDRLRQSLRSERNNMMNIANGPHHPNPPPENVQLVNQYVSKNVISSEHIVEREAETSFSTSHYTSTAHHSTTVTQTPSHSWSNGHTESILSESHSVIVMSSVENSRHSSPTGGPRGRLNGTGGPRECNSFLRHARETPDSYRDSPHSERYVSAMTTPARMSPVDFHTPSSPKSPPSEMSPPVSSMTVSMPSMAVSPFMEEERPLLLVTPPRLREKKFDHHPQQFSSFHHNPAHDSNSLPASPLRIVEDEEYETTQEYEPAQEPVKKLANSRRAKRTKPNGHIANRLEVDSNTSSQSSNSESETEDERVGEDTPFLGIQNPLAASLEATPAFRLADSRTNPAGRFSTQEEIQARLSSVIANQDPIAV

For the compound `COCCOC(=O)N1C(=O)[C@@]2(c3ccccc31)[C@H](c1ccc(O)cc1)N1[C@H](c3ccccc3)[C@H](c3ccccc3)OC(=O)[C@H]1[C@@H]2C(=O)Nc1nc2ccccc2s1`, the composite z-score in test [1] is 0.161; in test [2], 0.912; in [3] it was -0.0441; in test [4], 0.175; in [5], 1.16; in [6] it was 1.38. For the same compound, the composite z-score was 1.11 in test [7]; 0.5 in test [9]; 0.0139 in [10]; 1.31 in test [11]; 1.94 in test [15]; 0.201 in test [17]. Besides, the composite z-score is 0.734 in [18], 1.09 in test [19] and 0.0432 in test [20]. Also, the z-score is -0.929 (inactive) in test [8]; 1.35 (inactive) in [12]; 0.396 (inactive) in test [13]; 1.75 (inactive) in [14]; 1.31 (inactive) in test [16].
In the case of `CN(C)CCCCCCNC(=O)[C@@H]1C[C@@H]2C(=O)N[C@@H](Cc3ccccc3)C(=O)N2[C@@H]1c1ccc(O)cc1`, the composite z-score in test [1] was determined as 0.361; in test [2], 1.57; in test [3], 0.0127; in test [4] it was 0.439; in test [5] it was 0.644; in test [6], 1.07. The composite z-score was 1.42 in [7]; 0.901 in test [9]; -0.0196 in [10]; 1.53 in [11]; 2.84 in test [15]; 0.195 in test [17]. Moreover, the composite z-score amounted to 1.8 in test [18], 1.09 in [19] and 0.246 in [20]. The z-score is 3.06 (inactive) in test [8]; -0.18 (inactive) in test [12]; -0.899 (inactive) in test [13]; 0.0891 (inactive) in test [14]; -0.13 (inactive) in [16].
Turning to `CCOC(=O)C[C@H]1[C@H](OC(=O)c2ccc(C(=O)c3ccccc3)cc2)[C@@H](NC(=O)c2ccccc2)c2cc(OCCCO)ccc2N1C(=O)c1ccc2ccccc2n1`, the composite z-score in test [1] was -0.416; in test [2] it was 0.0991; in test [3] it was -0.0206; in [4], 0.234; in test [5] it was 1.27; in test [6], 0.682. Moreover, the composite z-score in [7] worked out at 0.417; in test [9], 0.314; in test [10], 0.107; in [11], 0.81; in [15] it was 1.54; in [17], 0.418. For the same compound, the composite z-score was 0.0946 in test [18], 1.03 in test [19] and -0.142 in test [20]. Moreover, the z-score is -0.266 (inactive) in [8]; -0.121 (inactive) in test [12]; -0.429 (inactive) in test [13]; 0.443 (inactive) in test [14]; 0.104 (inactive) in test [16].
On to `CCCC[C@H]1OB(O)C[C@H]2C1=C(COC)C[C@H]1C(=O)N(C)C(=O)[C@H]12`, for which the composite z-score in test [1] is -0.441; in test [2], 0.49; in test [3] it was -0.144; in test [4] it was 0.18; in test [5], 0.364; in test [6] it was -0.149. Further, the composite z-score in [7] is 0.6; in test [9] it was 0.106; in test [10], -0.15; in test [11], -0.15; in test [15], 0.0079; in [17], -0.157. The composite z-score in [18] is 1.08; in test [19], 0.769; in [20], -0.139. For the same compound, the z-score in [8] is 0.0329 (inactive); in test [12], -0.937 (inactive); in test [13] it was -0.775 (inactive); in test [14], -0.635 (inactive); in test [16] it was -0.908 (inactive).
Consider `COc1ccc([Si](C)(C)[C@@H]2[C@@H](CC(=O)N3CCC[C@H]3CO)O[C@]3(C(=O)N(c4ccccc4)c4ccccc43)[C@H]2C)cc1`, for which the composite z-score was -0.527 in [1]; 0.411 in test [2]; -0.122 in [3]; 0.713 in test [4]; 0.907 in test [5]; 0.0499 in test [6]. The composite z-score was 1.11 in test [7]; 0.552 in test [9]; 0.21 in test [10]; 1.54 in test [11]; 2.37 in [15]; -0.256 in test [17]. The composite z-score in test [18] is 0.999; in [19], 1.03; in [20], 0.0436. The z-score was -1.24 (inactive) in [8]; -1.57 (inactive) in [12]; -0.589 (inactive) in test [13]; -1.79 (inactive) in test [14]; 2.79 (inactive) in test [16].
With `O=C1NC(=O)C2C1C=CC(C(O)c1cccs1)N2Nc1ccc(Cl)cc1Cl` (stereo not given), the composite z-score in [1] is 0.709; in test [2], -0.232; in test [3], -0.0647; in test [4] it was 0.0409; in test [5] it was -0.0246; in test [6], 1.25. Further, the composite z-score in [7] is 1.14; in [9], 0.0983; in [10], -0.191; in test [11], 0.407; in [15], 2.37; in test [17], -0.0333. The composite z-score in test [18] was -0.394; in [19], -0.23; in [20] it was -0.0476. The z-score was 0.224 (inactive) in [8]; 1.01 (inactive) in test [12]; 0.186 (inactive) in [13]; 1.74 (inactive) in [14]; -0.0056 (inactive) in test [16].
